PubChem BioAssay (NCI)
This is part of a sample that, as a whole, favours compounds with a hit. Of some 79,000 tested, about 15% had one in any assay. No stated cut-off is given here; in the data, active means growth inhibition above about 70%; inactive means the rest.

Key:
[1] = NCI Yeast Anticancer Drug Screen. Data for the rad50 strain (AID 155);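 further: 0% = growth of vehicle-only cultures of the same strain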; conditions: S. cerevisiae rad50 strain growth inhibition, hits give high values; at 50.0 µM unless noted
Method in brief: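 Relative growth inhibition (compound vs vehicle) was measured in yeast with a defined repair-gene alteration.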

[2] = NCI Yeast Anticancer Drug Screen. Data for the mec2-1 strain (AID 157); conditions: S. cerevisiae mec2-1 strain, hits give high values; at 50.0 µM unless noted
Method in brief: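 Compounds were applied to mec2-1 yeast cells. Their growth was then compared with that of vehicle-treated cultures to give growth inhibition.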

[3] = NCI Yeast Anticancer Drug Screen. Data for the sgs1 mgt1 strain (AID 161);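 further: 0% = growth of cultures given vehicle only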; conditions: S. cerevisiae sgs1 mgt1 strain, hits give high values; at 50.0 µM unless noted
Method in brief: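 Percent growth inhibition was derived by comparing compound-exposed mutant yeast with vehicle-exposed cultures. The strain carries alterations in DNA damage repair.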

[4] = NCI Yeast Anticancer Drug Screen. Data for the cln2 rad14 strain (AID 165);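 further: 0% = growth equal to vehicle treated cultures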; conditions: S. cerevisiae cln2 rad14 strain, hits give high values; at 50.0 µM unless noted
Method in brief: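 Strain: cln2 rad14 yeast, altered in cell cycle control and DNA damage repair. Read-out: growth inhibition vs vehicle.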

[5] = NCI Yeast Anticancer Drug Screen. Data for the bub3 strain (AID 167); conditions: S. cerevisiae bub3 mutant strain, hits give high values; at 50.0 µM unless noted
Method in brief: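 Screening used yeast with an engineered genetic alteration affecting cell cycle control. Compound-exposed cultures were compared with vehicle cultures, and reduced growth was taken as inhibition.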

[6] = NCI Yeast Anticancer Drug Screen. Data for the mlh1 rad18 strain (AID 175); conditions: S. cerevisiae mlh1 rad18 strain growth inhibition, hits give high values; at 50.0 µM unless noted
Method in brief: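 A repair-deficient yeast strain is exposed to test compound, and growth is scored relative to vehicle-treated controls.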

Measured: growth inhibition

CCCCCCCCCCCCCCCCCC(=O)N/N=C\c1c(O)ccc2ccccc12
inactive: [1] 21.4% | [2] 11.7% | [3] 4.85% | [4] 2.15% | [5] -10.1% | [6] 20.2%

CC(C)(C)C(C)(C)SSC(C)(C)C(C)(C)C
inactive: [1] 6.05% | [2] 12.4% | [3] 18.8% | [4] 7.4% | [5] 15.7% | [6] 25.5%

CSc1nc(N)cc(=O)n1C
inactive: [1] -16.1% | [2] -11.2% | [3] -23.9% | [4] -53.1% | [5] -9.05% | [6] 14.2%

CCCCCCCCCOc1ccc(C=Nc2ccc(C)cc2)cc1
inactive: [1] -4.3% | [2] 7.8% | [3] -2.55% | [4] -18.9% | [5] -10.9% | [6] -4.65%
